Screening data from PubChem.
Sampled rows, rich in hits. Any-hit rate of the full collection: about 0.8%.
TRPML1 blocker = blocks the human TRPML1 channel; activity change, negative = inhibition, % (concentration not given with the values); TRPML1-inducible cells, Ca2+ dye fluorescence, FDSS; stronger effect = lower value; inhibition of EC80 agonist-evoked calcium signal; Q9GZU1; AID 624415; 390,000 tested, 0.02% active; in the data active = activity change below about -50%; inconclusive = between about -30% and that limit;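 also: stimulus is agonist 54-4 at its EC80 concentration; % is scaled to controls: 0 for no effect and ±100 for the full control effect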
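TRPML1-DL cells, Tet-induced overnight (~16 h, 37 °C) at 1,500 cells/well, were loaded with Ca8 no-wash dye plus quencher for 45-90 min at room temperature. Compounds were pinned during FDSS kinetic reading; agonist 54-4 at EC80 (4 uM final) then added.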
TRHR agonist-1 = TRH receptor (human) agonism. P34981. TRHR cells, calcium flux fluo-8, FDSS agonist mode. activation, % at 2 µM. 360,000 tested, 0.18% active. AID 493084; in the data active = activation above about 30%; also: 0% is about no effect
Target sequence (P34981 whole entry, looked up): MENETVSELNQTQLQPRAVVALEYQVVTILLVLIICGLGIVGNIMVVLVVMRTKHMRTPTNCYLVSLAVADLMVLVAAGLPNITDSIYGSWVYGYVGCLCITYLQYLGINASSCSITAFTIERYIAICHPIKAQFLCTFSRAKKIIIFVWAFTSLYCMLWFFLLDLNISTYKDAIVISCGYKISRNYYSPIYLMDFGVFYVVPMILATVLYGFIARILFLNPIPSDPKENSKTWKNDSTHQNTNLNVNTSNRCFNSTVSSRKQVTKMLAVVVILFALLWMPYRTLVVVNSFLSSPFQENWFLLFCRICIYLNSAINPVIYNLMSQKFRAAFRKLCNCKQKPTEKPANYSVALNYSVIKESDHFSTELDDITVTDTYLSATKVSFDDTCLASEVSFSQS
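TRHR-expressing cells, plated overnight in medium with 10% serum, were loaded with fluo-8 calcium dye at room temperature. After a 10 s baseline, library compound was pin-added and calcium release was recorded kinetically (ex 480/em 530) as agonist response.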
TRPML1 agonist = activates the human TRPML1 channel. TRPML1-expressing cells, Ca2+ dye fluorescence, FDSS. Q9GZU1. activation, % (no concentration beside the values). 410,000 tested, 0.12% active. AID 624414; in the data active = activation above about 50%; inconclusive = mostly about 30% to 49%; also: 0% is about no effect
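TRPML1-DL cells, Tet-induced overnight (~16 h, 37 degrees C), loaded 45-90 min at room temperature with Ca8 no-wash calcium dye plus quencher. FDSS fluorescence: 10 s baseline, compound pin-transfer, 110 s agonist read, then EC80 54-4 (4uM final) and 110 s antagonist read.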
GRP78 ERSR act = inducers of ER stress response in human glioma cells. 420,000 tested, 0.02% active. Potency, µM, for inactives: at the highest dose activation, usual class: activators. U87-MG GRP78 promoter luciferase reporter, 16 h; also: potency is read from the fitted curve at half-maximal effect; series mostly up to about 76 µM; % of control where 0% means no effect; nearly all actives have a fitted effect of over 35% in size
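ERSR induction read as luciferase luminescence (Bright-Glo, 10 min at room temperature) in stably transfected human U87-MG glioma cells exposed to compounds for 16 h, using GRP78 as sensor.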
TRHR enhancer-1 = TRH receptor (human) allosteric enhancement | TRHR cells, fluo-8 calcium fluorescence, EC20 TRH enhancement | 360,000 tested, 0.66% active | enhancement, % at 2 µM | P34981; in the data active = enhancement above about 30%; also: 0% is about no effect
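Enhancer read-out: after compound pinning and an initial kinetic agonist-mode read, an EC20 of TRH (10 nM final) was injected and fluo-8 calcium signal (Ex 480/Em 530) followed at 1 s/cycle for 100 cycles in TRHR-expressing cells.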
TRHR enhancer-2 = confirmation of human TRH receptor allosteric enhancers; shares compounds with TRHR enhancer-1; TRH receptor cell assay, enhancer confirmation qHTS; activity change, negative = inhibition, % at 46.1 µM; 970 tested, under 10 active;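 also: compound effect scored on response to added TRH at EC20 of 10 nM; 0% is about no effect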
TRHR agonist-2 = human TRH receptor agonism confirmation | shares compounds with TRHR enhancer-1 | TRHR-expressing cells, agonist activation read-out | Potency, µM (titrated, usually from 46.1 µM), for the others: at the highest dose activation, usual class: activators | 970 tested, 8% active; also: potency is read from the fitted curve at half-maximal effect; 0% is about no effect; nearly all actives have a fitted effect of over 75% in size
* hit, by the source's call. Unless noted, calls follow the shape of the dose curve; as a rule, active = well fitted curve in the direction sought with a large enough effect; inconclusive = small, poorly fitted or top-dose-only effect, or another doubt; inactive = no such curve, though single readings can be large; an effect the other way counts as inactive or inconclusive.

What do the screens show for `O=C(O)c1ccccc1N=Nc1ccc(O)cc1`?
TRPML1 blocker: -2; TRPML1 agonist: 0; GRP78 ERSR act: -3%

Results for Cc1ncc2c(c1CNS(=O)(=O)N(C)C)CCN(C(=O)c1ccc(-c3ccc(F)cc3)cc1)C2 ?
GRP78 ERSR act: -4%

Results for Cc1nc(CC(=O)N2CCC(n3c(C4CCC4)nc4cccnc43)CC2)cs1 ?
GRP78 ERSR act: -4%

What do the screens show for `CCN1CCCC(NC(=O)c2cc([N+](=O)[O-])ccc2OC)C1` (configuration not stated)?
TRPML1 blocker: -8; TRHR agonist-1: 1; TRPML1 agonist: 0; GRP78 ERSR act: -1%; TRHR enhancer-1: 42*; TRHR enhancer-2: -3; TRHR agonist-2: -1%

What do the screens show for `C[C@@H]1CN(Cc2ccc3c(c2)CN(Cc2cccc4cccnc24)CCO3)C[C@H](C)O1`?
GRP78 ERSR act: -4%

How did COCCn1c(SCC(=O)N2CC(=O)Nc3ccccc32)nc2ccccc21 do in these assays?
TRPML1 blocker: -2; TRHR agonist-1: 45*; TRPML1 agonist: 0; GRP78 ERSR act: -4%; TRHR enhancer-1: 7; TRHR enhancer-2: -6; TRHR agonist-2: -1%

What do the screens show for `CCN(Cc1cccc(OC)c1)CC1CCCN(CCc2cccc(OC)c2)C1` (configuration not stated)?
TRPML1 blocker: 15; TRHR agonist-1: 1; TRPML1 agonist: 0; GRP78 ERSR act: -4%; TRHR enhancer-1: 3

Results for O=C(NC1CCCCC1)c1cccc2c1C(=O)c1ccc(N3CCCC3)cc1S2(=O)=O ?
TRPML1 blocker: 7; TRPML1 agonist: 22; GRP78 ERSR act: -3%

How did NC(=O)COC(=O)CN1C(=O)C2CCCCC2C1=O (configuration not stated) do in these assays?
TRPML1 blocker: 4; TRHR agonist-1: 1; TRPML1 agonist: 1; GRP78 ERSR act: -8%; TRHR enhancer-1: -1

How did C=C1C[C@@H]2[C@H]3CCC4=CC(=O)C=C[C@]4(C)[C@@]3(F)[C@@H](O)C[C@]2(C)[C@]1(O)C(=O)COC(C)=O do in these assays?
GRP78 ERSR act: -2%

Results for CN(C)C(=O)[C@@H]1C[C@@H](Sc2nc3ccccc3[nH]2)CN1Cc1ccnc2ccccc12 ?
GRP78 ERSR act: -4%

Results for Cc1[nH]nc2c1C(c1cnn(C)c1)C(C#N)=C(N)O2 (configuration not stated) ?
TRPML1 blocker: -10; TRHR agonist-1: 1; TRPML1 agonist: 0; GRP78 ERSR act: -2%; TRHR enhancer-1: 55*; TRHR enhancer-2: -1; TRHR agonist-2: -1%

Results for O=S(=O)(c1cccs1)N1CN(Cc2ccccc2)c2nc3ccccc3nc21 ?
TRPML1 blocker: -4; TRHR agonist-1: 0; TRPML1 agonist: 1; GRP78 ERSR act: -1%; TRHR enhancer-1: 56*; TRHR enhancer-2: -1; TRHR agonist-2: 4%

What do the screens show for `CCC1CN(CCNC(=O)c2cscn2)Cc2cc(OC)ccc2O1` (configuration not stated)?
GRP78 ERSR act: -1%

Results for CC(=O)Nc1ccccc1-c1nn[nH]n1 ?
TRPML1 blocker: 27; TRHR agonist-1: 44*; TRPML1 agonist: 1; GRP78 ERSR act: -3%; TRHR enhancer-1: 11; TRHR enhancer-2: -6; TRHR agonist-2: -1%

Results for C=CCn1c(=O)c2ccccc2n2c(SC(C)C(N)=O)nnc12 (configuration not stated) ?
TRPML1 blocker: 18; TRHR agonist-1: -1; TRPML1 agonist: 0; GRP78 ERSR act: -2%; TRHR enhancer-1: 45*; TRHR enhancer-2: -1; TRHR agonist-2: -1%

Results for Cc1cccc2cc(CN(CC3CCCO3)C(=O)C3CC3)c(N(C)C)nc12 (configuration not stated) ?
GRP78 ERSR act: -3%

Results for Cc1cc(=O)[nH]c(SCC(=O)N2CCc3ccccc3C2)n1 ?
TRPML1 blocker: 3; TRHR agonist-1: 28; TRPML1 agonist: 0; GRP78 ERSR act: -6%; TRHR enhancer-1: -1; TRHR enhancer-2: inconclusive; TRHR agonist-2: -1%

Results for O=C(O)C1CC=CCC1C(=O)NCCCN1CCCC1=O (configuration not stated) ?
TRPML1 blocker: 12; TRHR agonist-1: 0; TRPML1 agonist: 0; GRP78 ERSR act: -5%; TRHR enhancer-1: 45*; TRHR enhancer-2: 1; TRHR agonist-2: -1%

Results for COC(=O)/C=C1\SC(=Nc2ccc(Cl)c(Cl)c2)NC1=O ?
TRPML1 blocker: 26; TRHR agonist-1: 0; TRPML1 agonist: 1; GRP78 ERSR act: 1%; TRHR enhancer-1: 1

What do the screens show for `O=C(CCn1c(=O)sc2ccccc21)Nc1ccon1`?
TRPML1 blocker: 6; TRHR agonist-1: 0; TRPML1 agonist: 0; GRP78 ERSR act: 2%; TRHR enhancer-1: 43*; TRHR enhancer-2: -2; TRHR agonist-2: 1%

What do the screens show for `CN1CCN(c2ccc(S(=O)(=O)N3CCCCC3)cc2N)CC1`?
TRPML1 blocker: -1; TRHR agonist-1: 2; TRPML1 agonist: 0; GRP78 ERSR act: -1%; TRHR enhancer-1: 60*; TRHR enhancer-2: 1; TRHR agonist-2: -1%

Results for Cc1cc(=O)c(C(=O)NCCc2ccccn2)c2n1-c1ccccc1SC(c1cccs1)C2 (configuration not stated) ?
GRP78 ERSR act: -4%

How did FC(F)(F)c1cnc(-c2cc3c(c(OCC4CCCO4)c2)OCCN(Cc2cccn2-c2nccs2)C3)c(Cl)c1 (configuration not stated) do in these assays?
GRP78 ERSR act: 2%

How did Cc1c(C)c2cc3c(C)coc3cc2oc1=O do in these assays?
TRPML1 blocker: 5; TRHR agonist-1: 0; TRPML1 agonist: 1; GRP78 ERSR act: 1%; TRHR enhancer-1: 41*; TRHR enhancer-2: -8; TRHR agonist-2: -1%
